The results in this text go back to PubChem BioAssay (NCI).

What all share (assay): NCI-60 one-dose screen, 48 h (100 = growth as untreated, 0 = no growth, -100 = all killed)
Settings in all cases: 10 µM

Assay [1] has as its system HCT-15 colon.
The test system of assay [2] is HT29 colon.
For assay [3], the system named is SNB-75 CNS.
The test system of assay [4] is SNB-19 CNS.
For assay [5], the system named is U251 CNS.
In assay [6] the test system is PC-3 prostate.
Assay [7] deals with SK-MEL-5 melanoma.
The subject of assay [8] is UACC-62 melanoma.
In assay [9] the test system is SK-MEL-28 melanoma.
In assay [10] the test system is LOX IMVI melanoma.

About 83,000 compounds went through this panel and 20% of them were active in at least one assay; those are over-represented in the sample as a whole.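 The endpoint reported here, percent growth, reads 100 for growth as untreated, 0 for no net growth and -100 for all cells dead.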 Unmarked numbers belong to inactive results. Active and inactive are the calls of the source. The calls were made as follows: active = growth percent below 10; inactive = the rest.

As to `CCn1c(SC/C(=N/O)c2ccccc2)nnc1-c1ccccc1`, the growth was 101% in assay [1]; 104% in assay [2]; 87.8% in assay [3]; 98.9% in [4]; 102% in assay [5]; 81.2% in assay [6]. Moreover, the growth in [7] is 100%; in assay [8] it was 86.2%; in assay [9] it was 106%.

Regarding `COc1cc2cc(Oc3ccc(NC(=O)c4ccc(Cl)c(C(F)(F)F)c4)cc3)c(C)nc2cc1OC`, the growth in assay [1] is 26.9%; in [2], 26%; in [3] it was 68.4%; in [4], 39.3%; in [5] it was 2.03% (active); in [6] it was 4.32% (active). Also, the figures for the growth in assay [7], in [8] and in assay [9] were 25.5%, 13.9% and 66.9%, respectively.

On to `CCc1ccc(-c2ccc(-n3nc(C)c4c(N)nc(Cc5ccccc5)nc43)cc2)cc1`, for which the growth in assay [1] was 60.6%; in assay [2], 78.8%; in [3] it was 65%; in assay [4], 66.3%; in assay [5], 68%; in [6] it was 54.7%. Besides, the growth in assay [7] was 95.5%; in assay [8] it was 73.1%; in [10] it was 51.1%; in assay [9] it was 92.4%.

As to `CCOS(=O)(=O)c1c(C(C)C)cc(C(C)C)cc1C(C)C`, the growth is 97.2% in assay [1]; 112% in assay [2]; 96.8% in assay [3]; 103% in [4]; 98.6% in [5]; 96% in assay [6]. Besides, the growth is 100% in assay [7], 98.4% in assay [8] and 96.5% in assay [9].

Regarding `C=C(NC(=O)C(=C)NC(=O)c1csc(C2=NC3c4csc(n4)C4NC(=O)c5csc(n5)C(C(C)(O)C(C)O)NC(=O)C5CSC(=N5)C(=CC)NC(=O)C(C(C)O)NC(=O)c5csc(n5)C3(CC2)NC(=O)C(C)NC(=O)C(=C)NC(=O)C(C)NC(=O)C(C(C)CC)NC2C=Cc3c(C(C)O)cc(nc3C2O)C(=O)OC4C)n1)C(N)=O` (stereo not given), the growth in assay [1] is 36.9%; in assay [2] it was 3.8% (active); in assay [3], 66.7%; in [4], 66.6%; in [5] it was 8.08% (active); in assay [6] it was 63.7%. Moreover, the growth in [7] was -5.61% (active); in assay [8] it was -17% (active); in [10], -7.87% (active); in assay [9], -34.5% (active).

In the case of `COc1cc2ncnc(NC3CCC(O)CC3)c2cc1OC` (stereo not given), the growth was 101% in [1]; 90% in [2]; 91.9% in [3]; 97.4% in assay [4]; 90.2% in assay [5]; 87.7% in assay [6]. Further, the growth in assay [7] is 98.6%; in [8] it was 97.1%; in assay [10], 95.3%; in [9], 108%.

Regarding `O=C(CCC(C(=O)c1ccccc1)c1ccccc1)c1ccccc1` (stereo not given), the growth in [1] was 45.8%; in [2], 34.1%; in assay [3], 79.9%; in assay [4], 89.8%; in assay [5] it was 90.4%; in [6], 55.5%. In addition, the growth in assay [7] was 82.5%; in assay [8], 63%; in assay [10], 91.9%; in assay [9] it was 80.5%.

Regarding `OC[C@H]1OC([S-])[C@H](O)[C@@H](O)[C@@H]1O.[Au+]` (stereo not given in full), the growth in assay [1] was 87.8%; in [2], 83.8%; in assay [3], 98.8%; in assay [4], 101%; in assay [5] it was 61.7%; in assay [6], 77.8%. The growth is 68.5% in [7], 63.3% in assay [8], 50.3% in assay [10] and 68.9% in assay [9].

Turning to `Nc1ccc(/C=N/Nc2ccnc3c(O)cccc23)c2cccnc12`, the growth in [1] is 26.1%; in [2], 56.8%; in [3], 69.9%; in [4] it was 72.7%; in assay [5], 4.7% (active); in [6] it was 34.8%. The growth was 82.3% in assay [7], 95.2% in assay [8], -72.9% (active) in assay [10] and 90.9% in assay [9].

Consider `CCN1C(=O)CC(SC2CC(=O)N(CC)C2=O)C1=O` (stereo not given), for which the growth in assay [1] is 105%; in assay [2], 79.7%; in [3], 97.4%; in assay [4] it was 95.7%; in assay [5], 102%; in assay [6] it was 101%. Moreover, the growth in assay [7] is 104%; in assay [8], 102%; in [10], 95.2%; in assay [9], 112%.

For the molecule `CN1CCN(C2=Nc3ccccc3Oc3ccc(Cl)cc32)CC1`, the growth in assay [1] was 103%; in assay [2], 88.3%; in [3], 59.5%; in assay [4] it was 104%; in assay [5], 102%; in assay [6], 83.8%. Also, the growth in [7] is 96.7%; in [8], 98.7%; in assay [10], 103%; in [9] it was 110%.

For the molecule `Cc1noc(C)c1CSc1ccccc1C(=O)N1CCN(c2cccc(C(F)(F)F)c2)CC1`, the growth in [1] is 72.4%; in [2] it was 69.4%; in assay [3], 76.2%; in [4], 81.5%; in assay [5], 88.2%; in [6] it was 55.3%. Besides, the growth was 43.5% in assay [7], 52.2% in assay [8] and 91.4% in assay [9].

As for `O=C(/C=C/C=C/c1c(C2CC2)nc2ccccc2c1-c1ccc(F)cc1)c1cccs1`, the growth is 18.6% in assay [1]; -38.5% (active) in [2]; 43.4% in [3]; 42.3% in [4]; -19.4% (active) in assay [5]; 24.9% in assay [6]. Moreover, the growth in assay [7] was -77.1% (active); in [8] it was 13.3%; in [10], -71.5% (active); in assay [9], -2.12% (active).

With `COc1cc(-c2nn(-c3cccc(NC(=O)NCCNC(=O)c4cccc(C(F)(F)F)c4)c3)cc2-c2ccncc2)ccc1Cl`, the growth in assay [1] was 53.2%; in [2] it was 21.1%; in assay [3], 16.5%; in assay [4], 53.5%; in [5], 28.4%; in assay [6], 17.6%. For the same molecule, the growth in [7] is 7.16% (active); in assay [8], 50.7%; in assay [9], 57.6%.
